# Assay results taken from PubChem BioAssay.
# Calls of active or inactive are those of the source.
# Legend:
# [1] = E. coli DRC41 culture turbidity changes, primary screen, E. coli filamentation inducer project, strain DRC41, OD650, 48 h (AID 1152);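 note: E. coli MC1000 strain DRC41 lacking acrAB efflux pump and sulA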; conditions: E. coli DRC41 (acrAB sulA), higher = more signal, called active from +8 up or from −8 down
# [2] = small-molecule binders of probe aLefty1, primary screen, biochemical, small-molecule microarray, 635/667 nm fluorescence (AID 1153); conditions: higher = more signal;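 note: score merges spot fluorescence with signal-to-noise ratio from the scanned slide images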
# [3] = PSAC antagonists in infected red cells, primary screen, cell-based, P. falciparum Indochina, OD700, 1 h (AID 1154); conditions: P. falciparum Indochina infected RBC osmotic lysis, higher = more signal, called active from +8 up or from −8 down
# [4] = PSAC antagonists in infected red cells, primary screen, cell-based, P. falciparum Indochina, OD700, 2 h (AID 1155);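 note: lysis reports solute entry through the parasite surface anion channel PSAC; channel blockers reduce lysis of infected cells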; conditions: P. falciparum Indochina infected erythrocytes, osmotic lysis OD700; higher = more signal, called active from +8 up or from −8 down
# [5] = osmotic lysis modulators in infected erythrocytes, primary screen, PSAC antagonist project, cell-based, P. falciparum Indochina, OD700, 3 h (AID 1156); conditions: higher = more signal, called active from +8 up or from −8 down
# [6] = PSAC antagonists in infected red cells, primary screen, cell-based, P. falciparum Indochina, OD700, 18 h (AID 1157); conditions: P. falciparum Indochina infected erythrocytes, osmotic lysis OD700, 18 h; higher = more signal, called active from +8 up or from −8 down
# [7] = modulators of S6 phosphorylation in cells, primary screen, cell-based, A549, cytoblot, luminescence, serum-stimulated (AID 1158); conditions: A549 phospho-S6 cytoblot, 5 h, higher = more signal;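 note: serum-stimulated A549 lung adenocarcinoma cells; signal is phosphorylated S6 detected by cytoblot immunostaining with HRP secondary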
# [8] = target: NADPH oxidase 2 (Homo sapiens) (UniProt P04839); assay: NOX2-dependent H2O2 signal modulators, primary screen, NOX inhibitor project, cell-based, HEK293-NOX2, PMA-stimulated, Amplex Red fluorescence (AID 1159); conditions: 45 min, higher = more signal, called active from +8 up or from −8 down; note: test concentration not given here
# [9] = target: NADPH oxidase 4 (Homo sapiens) (UniProt Q9NPH5); assay: NOX4-dependent H2O2 signal modulators, primary screen, NOX inhibitor project, cell-based, HEK293-NOX4, tetracycline-induced, Amplex Red fluorescence (AID 1160); conditions: 45 min, higher = more signal, called active from +8 up or from −8 down
# [10] = target: NADPH oxidase 5 (Homo sapiens) (UniProt Q96PH1); assay: NOX5-dependent H2O2 signal modulators, primary screen, NOX inhibitor project, cell-based, HEK293-NOX5, Amplex Red fluorescence (AID 1161); conditions: HEK293-NOX5, ionomycin, 45 min, higher = more signal
# [11] = A549 cell viability effects, profiling panel, calcein-AM fluorescence, 48 h, basal (AID 1162); conditions: higher = more signal; note: test concentration not given here
# [12] = adipocyte viability effects, profiling panel, cell-based, 3T3-L1 adipocytes, calcein-AM fluorescence, 48 h, basal (AID 1163); conditions: 3T3-L1 adipocytes viability, higher = more signal; note: test concentration not given here
# [13] = HepG2 cell viability effects, profiling panel, calcein-AM fluorescence, 48 h, basal (AID 1164); conditions: higher = more signal; note: test concentration not given here
# [14] = MM1S cell viability effects, profiling panel, calcein-AM fluorescence, 48 h, basal (AID 1165); conditions: higher = more signal;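 note: viability of MM1S multiple myeloma cells under basal unstimulated conditions; test concentration not given here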
# [15] = basal RPMI8226 viability, no added stimulus, profiling panel, cell-based, calcein-AM fluorescence, 48 h, PK04 Diversity Set (AID 1166); conditions: RPMI8226 myeloma viability, higher = more signal;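 note: cells grown under basal conditions without added stimulus; test concentration not given here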
# [16] = basal HepG2 mitochondrial membrane potential changes, profiling panel, cell-based, JC-1 fluorescence, 24 h, 100 nL compound (AID 1167); conditions: higher = more signal; note: test concentration not given here
# [17] = basal 3T3-L1 adipocyte mitochondrial potential changes, profiling panel, cell-based, JC-1 fluorescence, 3T3-L1 adipocytes, 24 h, 100 nL compound (AID 1168); conditions: JC-1 mitochondrial fluorescence, higher = more signal, called active from +8 up or from −8 down; note: test concentration not given here
# [18] = basal RPMI8226 mitochondrial membrane potential changes, profiling panel, cell-based, JC-1 fluorescence, 24 h, 100 nL compound (AID 1169); conditions: RPMI8226 myeloma, JC-1 mitochondrial potential fluorescence, higher = more signal; note: test concentration not given here
# [19] = basal MM1S mitochondrial membrane potential changes, profiling panel, cell-based, JC-1 fluorescence, 24 h, 100 nL compound (AID 1170); conditions: higher = more signal; note: test concentration not given here
# [20] = A549 lung cancer cell viability effects, profiling panel, resazurin fluorescence, 24 h, PK04 Diversity Set (AID 1171); conditions: higher = more signal, called active from +8 up or from −8 down; note: test concentration not given here
# Sequence of NADPH oxidase 5 (Homo sapiens) (Q96PH1 whole entry, looked up): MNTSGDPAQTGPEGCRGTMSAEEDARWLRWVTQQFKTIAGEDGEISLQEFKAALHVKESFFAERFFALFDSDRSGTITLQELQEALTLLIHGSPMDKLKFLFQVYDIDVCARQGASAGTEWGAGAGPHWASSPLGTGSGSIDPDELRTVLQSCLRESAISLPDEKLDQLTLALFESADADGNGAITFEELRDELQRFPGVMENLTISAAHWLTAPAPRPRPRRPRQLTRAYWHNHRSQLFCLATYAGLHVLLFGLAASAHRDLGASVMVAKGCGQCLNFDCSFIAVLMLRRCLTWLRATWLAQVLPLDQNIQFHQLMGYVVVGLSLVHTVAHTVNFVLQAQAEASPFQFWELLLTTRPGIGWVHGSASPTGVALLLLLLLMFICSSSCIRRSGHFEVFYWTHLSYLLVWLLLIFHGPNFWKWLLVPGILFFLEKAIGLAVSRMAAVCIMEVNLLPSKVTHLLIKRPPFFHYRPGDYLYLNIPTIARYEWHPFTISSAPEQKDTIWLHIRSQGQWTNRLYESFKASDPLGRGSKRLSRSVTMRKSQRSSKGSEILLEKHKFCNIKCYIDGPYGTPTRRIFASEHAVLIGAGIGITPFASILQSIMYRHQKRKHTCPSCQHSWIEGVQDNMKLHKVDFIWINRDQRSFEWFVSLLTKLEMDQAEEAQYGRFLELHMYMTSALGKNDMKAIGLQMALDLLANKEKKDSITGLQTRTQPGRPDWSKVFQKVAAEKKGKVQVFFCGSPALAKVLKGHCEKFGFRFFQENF
# Sequence of NADPH oxidase 4 (Homo sapiens) (Q9NPH5 whole entry, looked up): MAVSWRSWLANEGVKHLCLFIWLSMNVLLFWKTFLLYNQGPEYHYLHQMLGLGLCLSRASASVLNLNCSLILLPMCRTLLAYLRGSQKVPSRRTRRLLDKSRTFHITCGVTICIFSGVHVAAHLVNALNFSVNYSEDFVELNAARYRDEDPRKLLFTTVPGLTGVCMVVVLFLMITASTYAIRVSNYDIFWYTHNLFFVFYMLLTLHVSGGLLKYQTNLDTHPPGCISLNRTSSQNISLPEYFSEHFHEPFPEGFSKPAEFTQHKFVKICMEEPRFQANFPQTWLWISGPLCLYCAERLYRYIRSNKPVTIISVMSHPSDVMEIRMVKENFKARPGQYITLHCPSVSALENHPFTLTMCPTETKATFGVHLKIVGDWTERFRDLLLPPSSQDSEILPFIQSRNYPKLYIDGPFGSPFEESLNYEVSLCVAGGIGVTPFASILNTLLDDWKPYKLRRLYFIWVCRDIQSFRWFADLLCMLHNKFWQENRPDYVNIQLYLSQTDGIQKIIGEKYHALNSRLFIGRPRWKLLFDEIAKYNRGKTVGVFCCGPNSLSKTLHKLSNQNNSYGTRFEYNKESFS
# Sequence of NADPH oxidase 2 (Homo sapiens) (P04839 whole entry, looked up): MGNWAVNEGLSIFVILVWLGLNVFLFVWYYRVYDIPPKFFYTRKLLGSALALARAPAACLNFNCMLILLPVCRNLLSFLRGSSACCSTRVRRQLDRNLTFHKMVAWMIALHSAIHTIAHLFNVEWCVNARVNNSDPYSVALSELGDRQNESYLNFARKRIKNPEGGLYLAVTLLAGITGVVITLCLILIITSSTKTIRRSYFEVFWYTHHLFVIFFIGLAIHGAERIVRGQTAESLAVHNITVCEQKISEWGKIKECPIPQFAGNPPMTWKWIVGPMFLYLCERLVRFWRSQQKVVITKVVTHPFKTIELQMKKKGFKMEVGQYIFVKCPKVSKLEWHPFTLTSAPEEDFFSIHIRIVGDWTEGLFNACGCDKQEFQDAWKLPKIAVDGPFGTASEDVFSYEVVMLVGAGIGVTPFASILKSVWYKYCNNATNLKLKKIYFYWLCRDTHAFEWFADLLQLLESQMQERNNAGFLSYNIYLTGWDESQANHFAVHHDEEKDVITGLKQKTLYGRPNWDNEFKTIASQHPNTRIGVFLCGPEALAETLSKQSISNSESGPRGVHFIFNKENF
Structure (SMILES),z-score [1],composite z-score [2],z-score [3],z-score [4],z-score [5],z-score [6],z-score [7],z-score [8],z-score [9],z-score [10],z-score [11],z-score [12],z-score [13],z-score [14],z-score [15],z-score [16],z-score [17],z-score [18],z-score [19],z-score [20]
O=C1OCCC/C=C\[C@H]2OC34C=CCN(Cn5nnc6ccccc65)C(=O)[C@H]3N(CCCCCCO)C(=O)[C@@H]4C12 (stereo not given in full),3.64 (inactive),-0.481,3.95 (inactive),-0.392 (inactive),-0.193 (inactive),-0.677 (inactive),2.58,1.15 (inactive),0.377 (inactive),2.11,1.06,0.469,1.42,1.8,-0.0474,0.733,0.932 (inactive),-0.263,-1.14,0.818 (inactive)
O=C1OCC=C[C@H]2OC34C=CCN(c5ccc6ccccc6c5)C(=O)[C@H]3N(CCCCCCO)C(=O)[C@@H]4[C@@H]12 (stereo not given in full),-0.0903 (inactive),0.0839,3.18 (inactive),0.0422 (inactive),0.966 (inactive),0.525 (inactive),-0.482,1.36 (inactive),0.0322 (inactive),2.12,0.429,-0.358,0.878,1.38,-0.0053,0.631,0.613 (inactive),-0.979,0.469,0.61 (inactive)
Cc1ccc(S[C@]2(C(=O)NCCN3CCOCC3)CC(=O)N(Cc3ccccc3Cl)[C@@H]2c2ccc(CO)cc2)cc1,0.59 (inactive),0.0402,2.62 (inactive),0.43 (inactive),1.94 (inactive),0.524 (inactive),0.413,-2.29 (inactive),-1.85 (inactive),-2.89,0.263,1.03,-0.0334,0.368,-1.77,0.482,-0.41 (inactive),-0.168,-1.17,1.05 (inactive)
CN(C)CCCNC(=O)[C@@]1(c2ccc([N+](=O)[O-])cc2)CC(=O)N(C2CCCCC2)[C@@H]1c1ccc(CO)cc1,0.0097 (inactive),0.0793,1.31 (inactive),0.346 (inactive),2.09 (inactive),-0.0633 (inactive),-0.0223,1.84 (inactive),1.31 (inactive),0.787,0.259,-0.272,0.23,-0.432,-1.43,0.259,0.255 (inactive),0.956,-0.435,0.497 (inactive)
CC(C)c1ccc(NN2C(C(O)c3cc(C(F)(F)F)cc(C(F)(F)F)c3)C=CC3C(=O)N(c4ccccc4)C(=O)C32)cc1 (stereo not given),-2.06 (inactive),-0.101,3.24 (inactive),1.88 (inactive),-1.37 (inactive),2.32 (inactive),0.122,-1.3 (inactive),-5.07 (inactive),-4.2,-2.37,0.15,-3.12,-3.4,-4.14,-2.69,-0.414 (inactive),-0.873,-1.57,-2.11 (inactive)
O=C1NC(=O)C2C1C=CC(C(O)Cc1ccccc1)N2Nc1ccc(Cl)cc1Cl (stereo not given),-0.78 (inactive),0.599,4.35 (inactive),0.953 (inactive),0.273 (inactive),1.15 (inactive),-0.834,-1.28 (inactive),-5.02 (inactive),-1.9,0.447,-0.0852,-1.57,-0.988,-0.388,-1.73,-0.00872 (inactive),-0.371,-0.375,-0.519 (inactive)
C=CCC(OC(C)=O)[C@@H]1[C@@H](N(Cc2ccc(-c3cccc(C(F)(F)F)c3)o2)C(=O)c2ccc(-c3ccccc3)cc2)c2cc(OCCCO)ccc2N1C(=O)c1ccc(-c2ccccc2)cc1 (stereo not given in full),-0.894 (inactive),-0.169,0.566 (inactive),0.434 (inactive),0.0785 (inactive),0.508 (inactive),0.0635,-1.27 (inactive),-1.05 (inactive),0.713,0.0361,0.114,0.104,0.365,-0.297,1.25,-0.581 (inactive),0.287,0.872,-0.176 (inactive)
O=C1O[C@H](c2ccccc2)[C@H](c2ccccc2)N2[C@H]1[C@@H](C(=O)Nc1nc3ccccc3s1)[C@]1(C(=O)Nc3ccc(C#CCCO)cc31)[C@H]2c1ccc(OCCO)cc1,-0.448 (inactive),1.34,3.09 (inactive),2.02 (inactive),0.97 (inactive),2 (inactive),-0.472,1.18 (inactive),0.111 (inactive),0.278,0.233,0.205,1.03,-0.265,0.743,-3.28,0.491 (inactive),-0.995,-1.49,0.441 (inactive)
